AmpC detergent – qHTS Inhibitors of AmpC Beta-Lactamase (assay with detergent). P00811. AmpC hydrolysis of nitrocefin, absorbance 480 nm, 0.01% Triton. 370,000 tested, 0.041% active. Potency, µM (doses to about 114 µM), hits mostly inhibitors; also: nearly all actives have a fitted effect of over 25% in size
Target sequence (P00811 whole entry, looked up): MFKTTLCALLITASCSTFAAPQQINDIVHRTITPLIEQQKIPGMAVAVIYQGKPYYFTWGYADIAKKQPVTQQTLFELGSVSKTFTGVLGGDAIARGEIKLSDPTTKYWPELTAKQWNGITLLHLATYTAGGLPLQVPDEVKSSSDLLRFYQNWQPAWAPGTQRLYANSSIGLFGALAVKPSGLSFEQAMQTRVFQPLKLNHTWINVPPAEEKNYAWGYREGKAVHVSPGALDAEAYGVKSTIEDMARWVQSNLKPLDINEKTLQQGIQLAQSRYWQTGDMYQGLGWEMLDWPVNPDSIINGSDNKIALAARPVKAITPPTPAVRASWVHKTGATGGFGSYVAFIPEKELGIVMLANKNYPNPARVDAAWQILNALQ
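20 mM phosphate pH 7.0 + 0.01% (detergent screen) or 0.0001% Triton X-100; 5.3 nM AmpC reagent; cpd preinc 15 min RT; nitrocefin (800 uM stock) to start; A480 q20 s × 4 min; Activity was normalised to no-enzyme and no-compound control wells.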
Sm TGR inh – qHTS Assay for the Inhibitors of Schistosoma Mansoni Peroxiredoxins | purified TGR, DTNB reduction, TNB absorbance 405 nm | 360,000 tested, 3% active | Schistosoma mansoni thioredoxin glutathione reductase (TGR), Q962Y6 | Potency, µM (series often up to 114 µM), most hits filed as inhibitors; also: nearly all actives have a fitted effect of over 60% in size
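TGR 20 nM + NADPH 100 uM (dispensed conc.), cpd preinc 15 min RT; start with NADPH (500 uM addition) then DTNB (15 mM addition). Kinetic TNB absorbance, 405 nm filter. Four-parameter Hill fit across titration.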
AMA1-RON2 inh – qHTS for Inhibitors of AMA1-RON; Towards Development of Antimalarial Drug Lead: Primary Screen. 360,000 tested, 0.2% active. Potency, µM (titrated, usually from 58.2 µM), hits mostly inhibitors. AlphaScreen AMA1-biotinylated RON2 peptide binding. Plasmodium falciparum AMA1 (3D7) - RON2 peptide interaction; also: nearly all actives have a fitted effect of over 45% in size
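AMA1 (3D7) with his tag at 25 nM final met compounds first, then biotinylated RON2 peptide at 25 nM; detection used donor plus acceptor beads, 10 µg/mL apiece, read by AlphaScreen after 30 min at room temperature.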
AmpC no deterg – qHTS Inhibitors of AmpC Beta-Lactamase (assay without detergent); AmpC nitrocefin hydrolysis, absorbance 480 nm, 0.0001% Triton; P00811; AID 485341, 2010; 330,000 tested, 0.52% active; Potency, µM (top dose mostly 57.1 µM), hits mostly inhibitors; also: nearly all actives have a fitted effect of over 20% in size
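AmpC (5.3 nM in the dispensed reagent) in 20 mM phosphate pH 7.0 with 0.01% (detergent screen) or 0.0001% Triton X-100 was preincubated with compounds for 15 min at room temperature. Nitrocefin was then added from an 800 uM solution, and hydrolysis was followed at 480 nm.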
FMDV inh – High Throughput Screening for Foot and Mouth Disease Virus Antivirals. FMDV antiviral cell-based qHTS. Potency, µM (series often up to 57.9 µM), hits mostly inhibitors. 410,000 tested, 1.2% active; calls by dose curve; tested in HEK293T cells; also: read-out not given here; nearly all actives have a fitted effect of over 45% in size
Large screens that a line does not name were inactive. Compounds with a hit are over-represented: about 4.1% of the library has one in this group of screens. Unless noted, calls follow the shape of the dose curve; as a rule, active = well fitted curve in the direction sought with a large enough effect; inconclusive = small, poorly fitted or top-dose-only effect, or another doubt; inactive = no such curve, though single readings can be large; an effect the other way counts as inactive or inconclusive.

COc1cc(NC(=O)Cn2nc(C(F)(F)F)c(Br)c2C)cc([N+](=O)[O-])c1	FMDV inh 39.8µM
COC(=O)CN1C(=O)[C@H]2[C@@H](c3ccc(C)o3)N3C(=O)CN(CC4CC4)C(=O)[C@@]3(C)[C@H]2C1=O	Sm TGR inh 16µM
CCc1cccc(C)c1NC(=O)CCCn1c(C)c2cnn(-c3ccccc3)c(=O)c2c1C	Sm TGR inh inconclusive (no result: AMA1-RON2 inh, AmpC no deterg)
C#CCOCCOCCOCCNc1nc(N2CCN(C(=O)[C@H](CCC(=O)O)n3cc(C(N)CO)nn3)CC2)nc(N2CCN(C(=O)[C@H](Cc3ccc(O)cc3)n3cc(C(N)CC(C)C)nn3)CC2)n1 (some centres undefined)	Sm TGR inh 10µM (no result: AMA1-RON2 inh, FMDV inh)
O=C(COC(=O)CC(c1ccccc1)c1ccccc1)NCc1ccc(Cl)cc1	FMDV inh 35µM
Clc1ccc(/C=N/Nc2nc(Cl)nc3ccccc23)cc1	AmpC no deterg 17.8µM
CCCNC(=O)COC(=O)c1ccccc1C(=O)c1ccc(Cl)c([N+](=O)[O-])c1	AmpC detergent inconclusive, Sm TGR inh inconclusive, FMDV inh 11µM
O=C1C(Cl)=C(NCCCO)C(=O)c2ccccc21	AmpC detergent inconclusive, FMDV inh inconclusive
CCCC(=O)N1CCCC(c2cc(C(=O)Nc3ccccc3)no2)C1 (centres undefined)	FMDV inh 20µM (no result: AmpC detergent, Sm TGR inh, AmpC no deterg)
COc1ccc(N/N=C(/C(C)=O)N2CCCc3ccccc32)cc1	AMA1-RON2 inh 16µM
CC1CC(C)CN(C(=O)c2ccc(-c3ccc([N+](=O)[O-])cc3)o2)C1 (centres undefined)	Sm TGR inh 3.16µM, AMA1-RON2 inh inconclusive
COC(=O)C1=C(C)N(Cc2ccc(C)cc2)C(=O)/C1=C\c1ccc(O)c(OC)c1	AmpC detergent inconclusive, Sm TGR inh inconclusive, AMA1-RON2 inh inconclusive, FMDV inh inconclusive
COc1ccc(C(=O)NC(=S)Nc2ccc(CN3CCOCC3)cc2)cc1	Sm TGR inh 22.4µM, FMDV inh inconclusive
CN1CCN(c2nc3c(c(=O)[nH]c(=O)n3C)n2CC(N)=O)CC1	AmpC detergent inconclusive
CCOc1ccccc1CNC(=O)Cn1nc(C)c2c(C)n(-c3ccc(C)cc3)nc2c1=O	FMDV inh 16µM
CCC(C)NC(=O)c1c(C)oc2nc(C)nc(N3CCOCC3)c12 (centres undefined)	none (no result: AMA1-RON2 inh, AmpC no deterg)
CCc1ccc(-n2nc(C)c3c(C(=O)Nc4cc(C)c(Cl)cc4OC)cc(C)nc32)cc1	none (no result: AMA1-RON2 inh, AmpC no deterg)
CNc1ccc(C(=O)CC(O)CCC(C)C2OC(=O)CC(O)CC(=O)CC(O)CC(O)CC(O)CC(O)CC3(O)CC(O)C(C(=O)OC)C(CC(O[C@@H]4O[C@H](C)[C@@H](O)[C@H](N)[C@@H]4O)/C=C/C=C/C=C/C=C/C=C/C=C/C=C/C2C)O3)cc1 (some centres undefined)	none (no result: AmpC detergent, Sm TGR inh, AMA1-RON2 inh, AmpC no deterg)
CCCCCCCCCCOC(=O)Cn1c(COc2ccccc2)[n+](C)c2ccccc21	FMDV inh 35.5µM
CCn1nc(C)c(CCN(C)C(=O)Nc2cccc(Cl)c2C)c1C	none (no result: AMA1-RON2 inh, AmpC no deterg)
COc1cccc(Nc2sc(C(=O)c3ccc(F)cc3)c(N)c2C(=O)NCc2ccc(C)cc2)c1	FMDV inh 14.1µM (no result: AMA1-RON2 inh, AmpC no deterg)
O=C1/C(=C/C=C/c2ccco2)SC(=S)N1NS(=O)(=O)c1ccccc1	AmpC detergent inconclusive, Sm TGR inh 1.8µM, AMA1-RON2 inh inconclusive
COC(=O)c1ccc2c(=O)n(CCCCCC(=O)O)c(=O)[nH]c2c1	FMDV inh 25µM
O=C(NC1CCCCCC1)c1ccc(CS(=O)(=O)Cc2ccccc2F)o1	Sm TGR inh 22µM
COC(=O)c1c(OCCN2CCCCC2)cc(=O)n2c1CCN(Cc1cccc3nccnc13)CC2	none (no result: AmpC detergent, Sm TGR inh, AMA1-RON2 inh, AmpC no deterg)
C=CCn1c(=O)[nH]c2cc(C(=O)N3CCN(c4cccc(Cl)c4)CC3)ccc2c1=O	FMDV inh 28µM
COc1cc(-c2nnc(SCC(=O)c3ccccc3)o2)cc(OC)c1OC	none (no result: FMDV inh)
Cc1c(C(=O)c2ccc(F)cc2)c2ccccn2c1CCc1ccccn1	FMDV inh 40µM
COc1ccc(CCNC(=O)c2ccc(-c3ccc([N+](=O)[O-])cc3)o2)cc1OC	Sm TGR inh 39.8µM, FMDV inh 17.8µM
O=[N+]([O-])c1ccc(Sc2cc[n+]([O-])c3ccccc23)c([N+](=O)[O-])c1	Sm TGR inh 7.9µM, FMDV inh inconclusive
Cc1ccc2cc(CNC(C)c3cccc4ccccc34)c(N3CCC(O)CC3)nc2c1 (centres undefined)	none (no result: AmpC detergent, Sm TGR inh, AMA1-RON2 inh, AmpC no deterg)
COc1ccccc1Nc1nc(-c2c(C)nc3ncccn23)cs1	FMDV inh 14µM
COCc1c(C(=O)OCC(=O)c2c(N)n(CC(C)C)c(=O)n(C)c2=O)oc2ccccc12	FMDV inh 32µM

From PubChem
